Rab9 promoter act: Rab9 promoter activation. AID 485297. 2.8% of 320,000 active. Huh7 Rab9 promoter-luciferase reporter, luminescence, 24 h. Potency, µM (series often up to 9.22 µM), for inactives: at the top dose activation, negative = inhibition, usual class: activators; also: % of control where 0% means no effect; nearly all actives have a fitted effect of over 60% in size
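Huh7 reporter line, Rab9 promoter upstream of luciferase. Compound exposure 24 h at 37 °C in reduced-serum medium with 10% FBS. Read-out: luminescence.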
FLuc modulator: inhibits or activates purified firefly luciferase, miR-21 counter-screen; purified FLuc, Km substrates, luminescence inhibition; 6.9% of 360,000 active; P08659; Potency, µM (top dose mostly 57.5 µM), inactives show at the highest dose activity change, negative = inhibition, hits mostly inhibitors;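 also: plate controls were vehicle for no effect and reference inhibitor for full effect; nearly all actives have a fitted effect of over 55% in size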
Target sequence (P08659 whole entry, looked up): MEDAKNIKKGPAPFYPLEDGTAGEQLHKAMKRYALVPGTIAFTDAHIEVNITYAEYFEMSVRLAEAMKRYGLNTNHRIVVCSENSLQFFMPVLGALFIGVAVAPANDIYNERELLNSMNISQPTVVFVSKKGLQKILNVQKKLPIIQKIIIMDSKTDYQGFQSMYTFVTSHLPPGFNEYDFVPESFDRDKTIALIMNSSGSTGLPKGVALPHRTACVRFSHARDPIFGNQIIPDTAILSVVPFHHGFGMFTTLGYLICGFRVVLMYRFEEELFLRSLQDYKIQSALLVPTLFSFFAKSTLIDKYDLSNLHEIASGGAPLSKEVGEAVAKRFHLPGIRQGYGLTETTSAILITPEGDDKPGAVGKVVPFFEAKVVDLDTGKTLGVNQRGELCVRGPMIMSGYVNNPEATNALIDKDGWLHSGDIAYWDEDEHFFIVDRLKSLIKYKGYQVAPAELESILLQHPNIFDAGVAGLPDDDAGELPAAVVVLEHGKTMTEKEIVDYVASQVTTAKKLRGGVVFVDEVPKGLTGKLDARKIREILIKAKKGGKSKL
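Purified P. pyralis luciferase (10nM final) with 10uM D-luciferin and 10uM ATP (Km levels) in 50mM Tris acetate pH 7.5, 10mM Mg acetate, 0.01% Tween-20, 0.05% BSA; qHTS 6-point titration, ~60 µM downward; luminescence read.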
NPC1 prom act: activates the NPC1 promoter; Huh7 NPC1 promoter luciferase reporter, 24 h; AID 485313; 2.4% of 320,000 active; Potency, µM (series often up to 9.22 µM), without a hit: at the highest dose activation, actives largely listed as activators; also: % of control where 0% means no effect; nearly all actives have a fitted effect of over 60% in size
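Stably transfected Huh7 (NPC1 promoter→luciferase), 1500 cells/well in Opti-MEM + 10% FBS, 2 h settle, then compound 24 h at 37 °C. Luminescence after 10 min with Amplite reagent.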
ELG1 genotox: inducers of genotoxicity in HEK293T ELG1-luciferase cells. 1.3% of 330,000 active. AID 504466. Potency, µM (top dose mostly 46 µM), inactives show at the top dose activity change, positive = activation, hits mostly activators. HEK293T ELG1-luciferase reporter, luminescence, 16 h; also: % of control where 0% means no effect; nearly all actives have a fitted effect of over 60% in size
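HEK293T cells expressing luciferase-tagged ELG1 were treated with compound or DMSO for 16 hr at 37°C. Luciferase activity was then read after 30 min with ONE-Glo at room temperature; rising signal flags genetic stress.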
Luc counter: counter-screen: inhibitors of Kinase-Glo firefly luciferase | 0.28% of 200,000 active | Potency, µM (doses to about 38.3 µM), for inactives: at the highest dose activity change, negative = inhibition, actives largely listed as inhibitors | AID 1379 | Q27757 | Kinase-Glo luciferase, ATP luminescence, 8 min; also: % is scaled to controls: 0 for no effect and ±100 for the full control effect; nearly all actives have a fitted effect of over 60% in size
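Light output from Kinase-Glo luciferase with luciferin and 10 uM ATP in 50 mM imidazole pH 7.2, KCl, MgCl2, Tween 20, BSA; compound pin-delivered, 8-min ambient incubation, then luminescence read.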
SMN2 splice up: increases expression of the SMN2 splice variant. HEK293 SMN2-luciferase splicing reporter, luminescence, 30-36 h. Potency, µM (highest dose often 46.1 µM), for the others: at the highest dose activity change, positive = activation, usual class: activators. 2.8% of 210,000 active; also: % of control where 0% means no effect; nearly all actives have a fitted effect of over 55% in size
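HEK293 cells carry an SMN2 […]–luciferase reporter in which exon 7 inclusion puts luciferase in frame. Cells were plated 10-12 h before compound addition, then incubated 30-36 h at 37C. ONE-Glo luminescence was read; sodium butyrate at 4.5 mM final served as control.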
* marks the source's active call; other numbers are inactive results; ? = inconclusive; nt = no result shown; [ ] = dose if it differs, or a comment. Hits are enriched below; roughly 7.3% of the tested compounds scored in any of these assays. Calls follow the shape of the dose curve; as a rule, active = well fitted curve in the direction sought with a large enough effect; inconclusive = small, poorly fitted or top-dose-only effect, or another doubt; inactive = no such curve, though single readings can be large; an effect the other way counts as inactive or inconclusive. Potency is read from the fitted curve at half-maximal effect.

SMILES	Rab9 promoter act	FLuc modulator	NPC1 prom act	ELG1 genotox	Luc counter	SMN2 splice up
Cc1cccc(CSCCNC(=O)CN(c2ccccc2)S(=O)(=O)N(C)C)c1	nt	0%	nt	nt	nt	-18%
COC(=O)c1cccc(NC(=O)c2ccc3c(c2)C(=O)N(C(C)(C)C)C3=O)c1	?	2.7µM*	?	2%	nt	nt
S=c1[nH]cnc2sc(-c3ccccc3)cc12	?	11µM*	17%	0%	-3%	nt
CN1CCN(c2ccccc2NC(=S)NC(=O)c2cc3ccccc3o2)CC1	4%	0%	0%	0%	nt	nt
CC(C)c1ccc(Nc2ncnc3c2nc2n3CCCC2)cc1	nt	5.4µM*	nt	nt	nt	nt
CCCn1c(SCc2nc(-c3ccccc3OCC)no2)nnc1-c1ccc(Cl)cc1	nt	-13%	nt	nt	nt	-15%
Nc1cc(N)nc(SCC(=O)N2CCc3ccccc32)n1	?	?	?	13%	-3%	?
O=C(N/N=C/C=C/c1ccccc1)c1ccccc1Br	-2%	?	4%	-3%	-4%	22%
COc1ccc(-c2cc3cc(OC)c(OC)cc3c(C)n2)cc1	?	17µM*	?	3%	nt	nt
O=C1NCCC/C1=N/Nc1cc(F)ccc1F	?	19µM*	?	?	nt	nt
COc1cccc(NC(=O)Nc2ccc(Cc3ccncc3)cc2)c1	-2%	17µM*	0%	-1%	2%	-35%
CCOC(=O)c1[nH]c2c(c1Cc1ccccc1)C(=O)CC(c1ccc(C(C)(C)C)cc1)C2 (stereo not drawn)	nt	0%	nt	nt	nt	-13%
O=C(NC(c1cccnc1)C(F)(F)F)c1cc(COc2ccc3c(c2)CCCC3)on1 (stereo not drawn)	6%	15µM*	-3%	12%	nt	nt
CCCOc1ccc(Cl)cc1/C=C1/C(=O)ON=C1C	3%	-20%	6%	-1%	nt	nt
Fc1ccc(-c2csc(-c3cccnc3)n2)cc1F	?	?	?	12%	nt	nt
Cc1ccc(NC(=O)C2CCN(c3nc4ccccc4[nH]3)CC2)c(C)c1	nt	3%	nt	nt	nt	nt
COc1ccccc1CNC(=O)COc1ccc(C)cc1	2%	2%	3.2µM*	-2%	nt	nt
COc1cccc(/C=C2\CCCCC2=O)c1	4%	?	5%	7%	nt	nt
CC(=O)CCSc1ncnc2sc(-c3ccccc3)cc12	10%	1%	5%	-8%	nt	nt
NC(=O)Cn1c(=O)n(-c2ccc(F)c(Cl)c2)c(=O)c2sc3ccccc3c21	nt	1%	nt	nt	nt	-3%
COC(=O)c1c(C)n(-c2ccc(OC)cc2)c2ccc(O)cc12	-4%	0%	-1%	-25%	-2%	4.5µM*
CCc1ccc(/C=C\C(=O)N2CCc3ccccc3C2)cc1	2%	7.6µM*	3%	?	-6%	-3%
COc1ccc(/C=C2\SC(=S)N(CCCC(=O)Nc3cccc(C(=O)O)c3)C2=O)cc1OC	-1%	3%	-6%	-20%	nt	nt
CCOC(=O)CSc1nnc(-c2ccc(Cl)cc2Cl)o1	-2%	8.5µM*	1%	9%	-11%	-1%
C/C(CC(=O)Nc1ccc2c(c1)OCCO2)=N\NC(=O)COc1ccccc1	1%	?	-3%	7%	nt	nt
SMILES	Rab9 promoter act	FLuc modulator	NPC1 prom act	ELG1 genotox	Luc counter	SMN2 splice up
Cc1ccn2cc(-c3cc4ccccc4oc3=O)nc2c1	0.28µM*	0.43µM*	0.32µM*	0.46µM*	10µM*	nt
S=C(c1ccc(-c2ccc(Br)cc2)o1)N1CCCCC1	-1%	?	-5%	0%	-2%	nt
O=c1oc(CCO)cc2ccc(-c3ccc4[nH]ccc4c3)cc12	0%	2.7µM*	?	15µM*	nt	nt
CCOC(=O)CNC(=O)O[C@@H]1C(=O)c2cc(Br)ccc2O[C@H]1c1cccc(OC)c1	nt	nt	nt	nt	-2%	20%
COc1ccc(N=Cc2c(O)c3ccccc3oc2=O)cc1	4%	0.76µM*	0%	16%	?	9%
COc1ccc(OC)c(Nc2nn3c(=O)c4ccccc4nc3s2)c1	nt	-4%	nt	nt	nt	nt
CCCOc1ccc(-c2cc(C(=O)NCC3CCCO3)c3ccccc3n2)cc1 (stereo not drawn)	20%	3µM*	12%	-10%	-2%	9%
Cc1cccc(C)c1NC(=O)CCCn1c(=O)c2cccn2c2ccccc21	nt	5.4µM*	nt	nt	nt	nt
CC(=O)N1CCc2cc(CNS(=O)(=O)c3ccccc3C(F)(F)F)ccc21	nt	-13%	nt	nt	nt	nt
COc1cc(OC)cc(C(=O)Nc2cc3c(cc2N2CCCC2)n(C)c(=O)c(=O)n3C)c1	nt	3%	nt	nt	nt	nt
COc1ccc(-c2cc(-c3cc(F)ccc3O)[nH]n2)cc1OC	4µM*	8.5µM*	3.2µM*	?	-5%	?
c1ccc2[nH]c(-c3ccnc4ccccc34)nc2c1	3.5µM*	24µM*	?	?	0%	?
Cc1ccc2oc(C(=O)Nc3c(C(=O)Nc4ccccc4)oc4ccccc34)cc(=O)c2c1	nt	1%	nt	nt	nt	3%
Cc1ccc(NC(=O)CSc2nccn2-c2ccccc2)cc1	nt	-12%	nt	nt	nt	nt
COc1ccc(CCn2c3c(c(=O)[nH]c2=O)C(NC(=O)c2ccccc2)(C(F)(F)F)C(=O)N3)cc1OC (stereo not drawn)	nt	-2%	nt	nt	nt	7%
CC(C)CC(=O)Nc1ccc(-c2cn3cccnc3n2)cc1	28%	15µM*	?	?	nt	nt
Nc1cc(-c2ccc(Br)cc2)nn1Cc1ccccc1	-17%	17µM*	-10%	7%	-3%	nt
Cc1c(NC(=O)c2cccs2)cccc1C(=O)O	?	15µM*	?	12%	1%	10%
O=C(Nc1ccc(NC(=O)C2CC2)cn1)c1ccccc1	0.35µM*	2.7µM*	0.32µM*	?	nt	nt

Source: PubChem
